Screens: PubChem, National Center for Advancing Translational Sciences (NCATS)
Caspase-1 inhib: caspase-1 (human) inhibition, allosteric or competitive. P29466. Caspase-1 enzyme, Ac-WEHD-AFC fluorogenic rate. Potency, µM (doses to about 57.5 µM), for inactives: top-dose activity change, negative = inhibition, usual class: inhibitors. 0.03% of 75,000 active;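 further: plate controls were vehicle for no effect and no substrate for full effect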
Tau filament bind: binds recombinant human tau filaments | P10636 | recombinant tau filaments, thioflavin S fluorescence, 15 h; filaments grown with octadecylsulfate alongside compound | Potency, µM (titrated, usually from 57.1 µM), for inactives: at the highest dose activity change, negative = inhibition | 2% of 71,000 active;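 further: on the % scale 0 is the no-effect control and ±100 the full control effect; actives lower thioflavin S fluorescence by blocking filaments or displacing dye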
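His-tagged recombinant human tau (exons 2, 3, 10; 1 uM final) fibrillized with 30 uM sodium octadecylsulfate, 15 h at 37 C, in pH 7.4 HEPES buffer with 10 uM thioflavine S and 5 mM DTT. Reduced ThS fluorescence (450/510 nm) marks activity.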
Pol III holo inh: inhibitors of bacterial DNA polymerase III holoenzyme. reconstituted DNA polymerase III holoenzyme replication, biochemical. Potency, µM (top dose mostly 57.1 µM), for inactives: top-dose activity change, negative = inhibition. 0.25% of 71,000 active. AID 603; further: on the % scale 0 is the no-effect control and ±100 the full control effect
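Reconstituted *E. coli* holoenzyme (0.35 nM Pol III, 1 nM beta, 154 nM SSB, 2 nM primase) was preincubated with compound for 15 min at RT. Synthesis on 1.4 nM ssM13Gori ran 35 min, then was stopped with PicoGreen/EDTA and read as dsDNA fluorescence.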
Casp7 inh: allosteric or competitive inhibitors of human caspase-7; recombinant caspase-7, Ac-DEVD-AFC fluorescence rate; Potency, µM (doses to about 57.5 µM), inactives show top-dose activity change, negative = inhibition, usual class: inhibitors; P55210; AID 889; 0.02% of 75,000 active; active means well fitted inhibition curve with a large enough effect in the main read-out, with a control signal flat, not every such curve was filed as active; inconclusive means small, poorly fitted or top-dose-only effect, or a change in a side signal; further: % of control where 0% means no effect
ALOX15 inhib: 15-hLO (ALOX15) enzyme inhibition; Potency, µM (titrated, usually from 57.1 µM), for inactives: top-dose activity change, negative = inhibition, most hits filed as inhibitors; purified 15hLO-1, xylenol orange hydroperoxide absorbance; P16050; 1.4% of 74,000 active; further: on the % scale 0 is the no-effect control and ±100 the full control effect; nearly all actives have a fitted effect of over 55% in size
Target sequence (P16050 whole entry, looked up): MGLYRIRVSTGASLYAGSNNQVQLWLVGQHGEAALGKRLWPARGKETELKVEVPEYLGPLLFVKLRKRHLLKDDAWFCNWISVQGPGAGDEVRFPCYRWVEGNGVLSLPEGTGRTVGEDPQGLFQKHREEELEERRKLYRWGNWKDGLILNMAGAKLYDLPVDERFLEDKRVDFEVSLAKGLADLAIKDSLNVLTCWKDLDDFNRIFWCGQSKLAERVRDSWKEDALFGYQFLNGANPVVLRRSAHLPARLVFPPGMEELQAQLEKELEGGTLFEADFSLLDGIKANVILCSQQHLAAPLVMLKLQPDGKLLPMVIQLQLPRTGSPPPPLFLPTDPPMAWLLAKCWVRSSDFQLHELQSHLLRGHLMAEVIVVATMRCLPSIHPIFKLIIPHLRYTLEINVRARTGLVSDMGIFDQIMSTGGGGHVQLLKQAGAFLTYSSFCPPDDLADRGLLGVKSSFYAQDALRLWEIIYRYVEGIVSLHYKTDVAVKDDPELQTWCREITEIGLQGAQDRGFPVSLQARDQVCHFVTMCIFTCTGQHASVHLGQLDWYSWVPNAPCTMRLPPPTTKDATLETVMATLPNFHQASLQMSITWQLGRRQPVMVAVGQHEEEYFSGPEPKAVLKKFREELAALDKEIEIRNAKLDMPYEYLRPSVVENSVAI
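Quantitative HTS in 25 mM Hepes pH 7.5 containing 0.01% Triton X-100: human 15hLO-1 at 40 nM, arachidonic acid at 50 uM, 6 min turnover. Product quantified via ferrous oxidation/xylenol orange, 573:405 nm absorbance ratio.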
* hit, by the source's call; ? = inconclusive; / = not tested or not shown; ! = a repeat was not active; [ ] = another dose, or the depositor's remark. Most compounds without a hit are left out; they make up all but 3.2% or so of the library. Unless noted, the call rests on the fitted dose curve; in most records, active means well fitted curve in the direction sought with a large enough effect; inconclusive means small, poorly fitted or top-dose-only effect, or another doubt; inactive means no such curve, though single readings can be large; an effect the other way counts as inactive or inconclusive. Potency means the concentration at half of the fitted maximal effect.

SMILES	Caspase-1 inhib	Tau filament bind	Pol III holo inh	Casp7 inh	ALOX15 inhib
OC[C@H](CCc1c[nH]c2ccccc12)c1c[nH]c2ccccc12	0.7%[11.5 µM]	-6.8%[11.4 µM]	1.4%[11.4 µM]	1.7%[11.5 µM]	3.16µM*
Cc1ccc(O)c(N=Nc2ccccc2)n1	3.2%	?	-5.2%	1.2%	12.6µM*
Cc1onc(-c2ccccc2Cl)c1C(=O)OCC(=O)N1CCCc2ccccc21	-3.5%	-13.2%	2.2%	-3.7%	20µM*
C=CCn1c(N)c(C(=O)NCCC2=CCCCC2)sc1=S	-6.9%	-6.1%	3.0%	-4.5%	25.1µM*
Clc1ccc(-c2ccc(-c3nn4c(-c5ccco5)nnc4s3)o2)cc1	-3.8%	25.1µM*	-10.9%	-22.1%	15.8µM*
O=C1c2c(O)ccc(O)c2C(=O)c2c(NCCNCCO)ccc(NCCNCCO)c21	2.9%	3.98µM*	1µM*	0.2%	9.0%
O=C(c1cnn2c(C(F)(F)F)cc(-c3ccco3)nc12)N1CCCc2ccccc21	-1.2%	?	-0.4%[11.4 µM]	-1.1%	-9.2%[11.4 µM]
Cc1cc2c(ccc3[nH]onc32)n1	?	68.6%	-1.4%	?	20µM*
Cc1ccc(CSC2=Nc3ccccc3C3=NC(CCC(=O)NCc4ccco4)C(=O)N23)cc1 (stereo unspecified)	-5.6%	-12.4%	-1.9%	-7.2%	?
Cc1cccc(C(=O)O)c1C[C@H]1NCC[C@H]2c3ccccc3N[C@@H]12	-3.7%[11.5 µM]	-0.1%[11.4 µM]	-9.6%[11.4 µM]	-10.1%[11.5 µM]	4.7%[11.4 µM]
CC(=O)N1CCN(c2ccc(NCc3ccc(C)s3)cc2)CC1	-2.1%	?	1.5%	-2.0%	10µM*
Cc1ccc(Cn2c(=N)c(C(=O)NCc3ccco3)cc3c(=O)n4ccccc4nc32)cc1	/	3.16µM*	-0.2%	?	-27.4%
COC(=O)c1ccccc1NS(=O)(=O)c1ccc2c3c(cccc13)C(=O)N2	/	15.8µM*	1.9%	?	-12.4%
CO[C@@H]1COC(=O)CCC[C@@H](C)[C@H](OC)COC(=O)[C@H](Cc2ccccc2)NC(=O)C/C=C\[C@H]1C	-9.2%[11.5 µM]	/	/	-0.4%[11.5 µM]	-1.6%[11.4 µM]
COc1cccc(-c2nccc(NCc3cccc(C)c3)n2)c1	-3.7%	2.2%	-10.4%	-4.9%	2.4%
O=C1c2ccccc2C(Nc2ccc3c(c2)OCO3)N1Cc1ccc2c(c1)OCO2 (stereo unspecified)	0.5%	10µM*	-7.4%	-3.4%	-29.6%
CCN1C=C(Cc2cccs2)C2=C(C1)C(c1cccs1)C(C#N)=C(N)O2 (stereo unspecified)	-15.3%	3.98µM*	-0.2%	-26.3%	10µM*
CCOC(=O)c1cnc2c(C(F)(F)F)cccc2c1N1CCOCC1	-6.2%	15.8µM*	-3.4%	-8.1%	-25.7%
CN(C)c1ncc2ncc(=O)n(Cc3cccs3)c2n1	/	-5.7%	-3.9%	?	-6.9%
Cc1nnc(SCC2=C(C(=O)O)N3C(=O)C(NC(=O)Cn4cnnn4)[C@@H]3SC2)s1 (stereo partly specified)	-1.7%	/	/	-2.9%	-6.3%
OCc1c[nH]c2ccccc12	2.5%	15.0%	2.3%	-1.7%	-17.6%
NS(=O)(=O)c1ccc(NC(=O)Nc2ccccc2F)cc1	-1.2%[11.5 µM]	-0.3%[11.4 µM]	-10.6%[11.4 µM]	-1.5%[11.5 µM]	8.9%[11.4 µM]
CCOC(=O)C1=C(C)NC(=O)N[C@@H]1c1coc2cc(C)cc(C)c2c1=O	-0.9%[11.5 µM]	14.2%[11.4 µM]	0.4%[11.4 µM]	-2.4%[11.5 µM]	1.0%[11.4 µM]
CCOc1ccc(NC2c3ccccc3C(=O)N2Cc2ccco2)cc1 (stereo unspecified)	-1.4%	15.8µM*	-3.5%	-3.3%	-12.3%
COc1ccc(O[C@H]2C=C[C@@H](c3ccccc3)O[C@H]2CO/N=C\C[C@@H]2C=C[C@H](OC(C)=O)[C@H](COC(C)=O)O2)cc1	-2.6%[11.5 µM]	/	/	0.2%[11.5 µM]	-1.8%[11.4 µM]
SMILES	Caspase-1 inhib	Tau filament bind	Pol III holo inh	Casp7 inh	ALOX15 inhib
O=C1c2ccccc2C(Nc2ccc3c(c2)OCO3)N1Cc1ccco1 (stereo unspecified)	-2.0%	12.6µM*	2.2%	-4.8%	?
CCOCCOC(=O)c1cccc(NC(=O)OCC)c1	-0.2%	-14.2%	-9.1%	1.3%	-2.9%
CCOCCOC(=O)C1=C(C)Nc2ccc(C)cc2S1	-2.6%	12.6µM*	0.5%	-0.9%	?
O=C(Nc1cnn(Cc2ccccc2)c1)c1cc2nc(-c3ccco3)cc(C(F)(F)F)n2n1	/	-19.6%	0.3%	?	-9.7%
CN1CCN(c2ccc3nc(-c4ccc5nc(-c6ccc(O)cc6)[nH]c5c4)[nH]c3c2)CC1	-0.1%[11.5 µM]	52.7%[11.4 µM]	2µM*	-7.4%[11.5 µM]	27.5%[11.4 µM]
CN(C)C(=O)[C@H]1C[C@@H]1[C@H](NC(=O)OCc1ccccc1)c1ccccc1	-1.6%	4.1%	-6.4%	1.0%	-13.1%
CCN(CC)c1ccc2c(c1)CCCN2	/	25.1µM*	-5.0%	?	?
CCC(CC)NCc1ccc(OC)cc1OC	-4.5%	-15.2%	0.9%	1.0%	14.9%
CC(=O)c1cccc(NC(=O)C2CCN(S(=O)(=O)c3ccc(C)cc3)CC2)c1	-5.0%	4.8%	-5.4%	0.1%	-1.2%
C[C@@H](C(=O)N[C@@H](CO)Cc1ccccc1)[C@H]1C[C@]1(C)[C@H](NC(=O)OCc1ccccc1)c1ccccc1	-4.6%	-11.2%	14.5%	-2.5%	/
C[C@@H]1CC[C@H]2C(=O)O[C@H](CN=[N+]=[N-])CN2[C@@H]1c1ccc(Br)cc1	2.6%[11.5 µM]	/	/	2.3%[11.5 µM]	4.7%[11.4 µM]
Cc1cc(Oc2ccccc2)nc2ccc(O)cc12	1.4%	-15.1%	2.9%	-2.3%	-9.9%
O=C(c1cc(C(F)(F)F)cc(C(F)(F)F)c1)N1CCC2(CCN(Cc3ccccc3)CC2)CC1	-3.0%	-22.7%	-12.3%	-0.9%	8.7%
COc1ccc(-c2cc(C(F)(F)F)n3ncc(C(=O)NCC4CCCO4)c3n2)cc1OC (stereo unspecified)	-5.3%	/	/	-10.1%	-4.0%
Cn1c(N)c(C(=O)NCc2ccccc2)sc1=S	-6.5%	19.4%	1.2%	-4.1%	12.6µM*
CSCC[C@@H]1NC(=O)C/C=C\[C@@H](C)COC(=O)[C@H](C)COC1=O	-3.4%[11.5 µM]	/	/	-1.3%[11.5 µM]	4.1%[11.4 µM]
Cc1nc(NC2CCCCC2)c2nc(-c3ccccc3)n(CCCN3CCOCC3)c2n1	0.4%	67.7%	-1.2%	-1.0%	31.6µM*
COc1ccc(N2CCN(C(c3cccs3)C(C)NS(=O)(=O)c3ccccc3)CC2)cc1 (stereo unspecified)	-2.4%	15.8µM*	-1.1%	-5.0%	-14.6%
Cn1c(=O)c2c(nc(CN3CCC(C(N)=O)CC3)n2Cc2c(F)cccc2Cl)n(C)c1=O	-8.6%	1.4%	-3.4%	-0.9%	-6.5%
O=C1c2cccc(O)c2C(=O)c2c(O[C@@H]3O[C@H](CO)[C@@H](O)[C@H](O)[C@@H]3O)cccc21	0.8%[11.5 µM]	-7.4%[11.4 µM]	-9.5%[11.4 µM]	-2.7%[11.5 µM]	-3.5%[11.4 µM]
CCOC(=O)OCC1OC(C#Cc2ccccc2)C=CC1OC(=O)OCC (stereo unspecified)	?	/	/	-1.4%[11.5 µM]	-4.8%[11.4 µM]
